# Laboratory results taken from PubChem BioAssay (EPA / NIEHS).
# Results filed as inconclusive are left out. Calls of active or inactive are those of the source. How the source made its calls, unless noted: active means hit-call score of the fitted dose curve at least 0.9, where 1 is the maximum; inactive means score below 0.9.
# Tests used:
# [1] = target: Nucleoli Translocation, AR (gene 367) (UniProt P10275); assay: UPITT_HCI_U2OS_AR_TIF2_Nucleoli_Antagonist: University of Pittsburgh U2OS Androgen Receptor-Transcriptional Intermediary Factor 2 (AR-TIF2) Antagonism High Content Imaging Assay for Nucleoli Translocation (AID 2283997; active means hit-call score of the fitted dose curve at least 0.9, where 1 is the maximum)
# Procedure, shortened: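 An antagonist-mode imaging screen: engineered U2OS (AR-RFP, TIF2-GFP) exposed to 20 uM compound, 0.2% DMSO. Activity reflects nucleolar red fluorescence change relative to DHT baseline.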
# [2] = target: Nucleoli Translocation, AR (gene 367) (UniProt P10275); assay: UPITT_HCI_U2OS_AR_TIF2_Nucleoli_Agonist: University of Pittsburgh U2OS Androgen Receptor-Transcriptional Intermediary Factor 2 (AR-TIF2) Agonism High Content Imaging Assay for Nucleoli Translocation (AID 2283998; active means hit-call score of the fitted dose curve at least 0.9, where 1 is the maximum)
# Procedure, shortened: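 Red-tagged human androgen receptor co-expressed with GFP-tagged TIF2 serves as the binding reporter. Primary testing used 20 uM final (0.2% DMSO); follow-up dose response covered 0.195 to 50 uM final (0.5% DMSO).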
# [3] = target: Ratio of Nucleoli Translocation and Cytoplasm, AR (gene 367) (UniProt P10275); assay: UPITT_HCI_U2OS_AR_TIF2_Nucleoli_Cytoplasm_Ratio_Antagonist: University of Pittsburgh U2OS Androgen Receptor-Transcriptional Intermediary Factor 2 (AR-TIF2) Antagonism High Content Imaging Assay for Ratio of Nucleoli Translocation and Cytoplasm (AID 2283999; active means hit-call score of the fitted dose curve at least 0.9, where 1 is the maximum;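 further: antagonists lower the DHT-driven ratio of nucleolar to cytoplasmic red signal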)
# Procedure, shortened: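 Compounds were added to U2OS cells carrying red-fluorescent AR and green-fluorescent TIF2, first at 20 uM, with hits confirmed in triplicate and titrated from 0.195 to 50 uM. Nucleolar versus cytoplasmic AR-RFP fluorescence was then quantified by imaging, with analysis relative to DHT.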
# [4] = CCTE_Shafer_MEA_acute_spike_number: CCTE's Neural Acute Assay for Total Number of Spikes, Shafer Lab (AID 2284008);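 on AC50: curve fitted for decrease in spike count so AC50 reflects inhibitors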
# Procedure, shortened: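 Cortical neurons from rat, matured to DIV 13 or 15 on microelectrode arrays, are recorded at 37 C before and during 40-min exposure to 0.03-40 uM compound. Wells need >/= 10 active electrodes.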
# [5] = CCTE_Shafer_MEA_acute_firing_rate_mean: CCTE's Neural Acute Assay for Mean Firing Rate, Shafer Lab (AID 2284009);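 further: analyzed for loss of signal so actives lower firing rate relative to DMSO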
# Procedure, shortened: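 Spontaneous spiking of primary rat cortical networks, DIV 13/15, 37 C. Compound 0.03-40 uM, n ≥3 wells; 40 min baseline vs 40 min treated. Endpoint fitted in loss-of-signal direction against DMSO.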
# [6] = target: Ratio of Nucleoli Translocation and Cytoplasm, AR (gene 367) (UniProt P10275); assay: UPITT_HCI_U2OS_AR_TIF2_Nucleoli_Cytoplasm_Ratio_Agonist: University of Pittsburgh U2OS Androgen Receptor-Transcriptional Intermediary Factor 2 (AR-TIF2) Agonism High Content Imaging Assay for Ratio of Nucleoli Translocation and Cytoplasm (AID 2284000; active means hit-call score of the fitted dose curve at least 0.9, where 1 is the maximum;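 further: hits raise the red nucleolar to cytoplasm ratio above vehicle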)
# Procedure, shortened: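 Primary screen at 20 uM final (0.2% DMSO), then triplicate confirmation and dose-response from 0.195 to 50 uM final (0.5% DMSO). Cells: U2OS with AR-RFP and TIF2-GFP. Endpoint is the nucleoli/cytoplasm red-fluorescence ratio, gain-of-signal vs DMSO.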
# [7] = CCTE_Harrill_HTTr_Viability_MCF7: CCTE's 6-hour Cell Viability Assessment for the High-Throughput Transcriptomics (HTTr) Platform, in MCF-7 cells cultured in DMEM + 10% fetal bovine serum, Harrill Lab (AID 2284010)
# Procedure, shortened: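 Read-out is propidium iodide gain of signal by high-content imaging, reflecting membrane integrity loss. Measurements are taken 6 h after dosing, eight concentrations per chemical, with DMSO serving as baseline for bidirectional curve fitting.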
# [8] = CCTE_Simmons_MITO_basal_resp_rate: CCTE's HepG2 Seahorse XF Respirometric Screening Assay at Basal Respiratory State, Simmons Lab (AID 2284001); details: actives raise or lower the signal
# Procedure, shortened: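 Readout is oxygen consumption rate after test compound injection, measured by Seahorse XF in HepG2 cells. Seven concentrations from 125 nM up to 100 uM final are tested, and activity in either direction is fitted against DMSO.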
# [9] = CCTE_Simmons_MITO_max_resp_rate: CCTE's HepG2 Seahorse XF Respirometric Screening Assay at Maximal Respiratory State [uncoupled], Simmons Lab (AID 2284002); details: actives raise or lower the signal
# Procedure, shortened: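 Maximal respiration in HepG2 cells is recorded as OCR by Seahorse XF following FCCP injection. Compounds span 125 nM–100 uM final; activity is called in either direction against DMSO.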
# [10] = CCTE_Simmons_MITO_inhib_resp_rate: CCTE's HepG2 Seahorse XF Respirometric Screening Assay at Inhibited Respiratory State [full ETC block], Simmons Lab (AID 2284006); details: actives raise or lower the signal
# Procedure, shortened: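 Seahorse respirometry, HepG2, 72 min total, 6-min mix/measure cycles. Cpd 125 nM–100 uM final ×7, n=3 biological. Sequential FCCP, rotenone/antimycin A; inhibited-respiration OCR, bidirectional fit vs DMSO.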
# [11] = CCTE_Simmons_MITO_viability: CellTiter-Glo Viability Assessment for CCTE's HepG2 Seahorse XF Respirometric Screening Assay [post-hoc], Simmons Lab (AID 2284007; active means hit-call score of the fitted dose curve at least 0.9, where 1 is the maximum;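 on AC50: cells exposed to chemical for 90 min before the ATP read; actives lower ATP signal relative to DMSO baseline meaning reduced viability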)
# Procedure, shortened: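 Cytotoxicity readout: ATP quantitation via luciferase in HepG2 cells treated 90 min with seven titrated concentrations (125 nM to 100 uM, final). Curves fitted relative to DMSO negative control, three biological replicates per concentration.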
# [12] = CCTE_Harrill_HTTr_Viability_PRF_DMEM_12hr: (Pilot) CCTE's 12-hour Cell Viability Assessment for the High-Throughput Transcriptomics (HTTr) Platform, in MCF-7 cells cultured in phenol red-free DMEM + 10% charcoal-stripped fetal bovine serum, Harrill Lab (AID 2283977)
# Procedure, shortened: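 Membrane integrity was scored via propidium iodide dye exclusion imaging, fitted in both directions relative to DMSO. Compounds ran as eight-point dilutions for 12 hours on MCF-7 grown in phenol red-free DMEM plus 10% charcoal-stripped serum.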
# [13] = CCTE_Harrill_HTTr_Apoptosis_DMEM_6hr: (Pilot) CCTE's 6-hour Apoptosis Assessment for the High-Throughput Transcriptomics (HTTr) Platform, in MCF-7 cells cultured in DMEM + 10% fetal bovine serum, Harrill Lab (AID 2283981)
# Procedure, shortened: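 MCF-7 cells grown in DMEM + 10% FBS were exposed for 6 hours to an eight-point dilution series. CellEvent Caspase 3/7 Green signal was imaged; activity fitted bidirectionally against DMSO.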
# [14] = CCTE_Harrill_HTTr_Apoptosis_DMEM_12hr: (Pilot) CCTE's 12-hour Apoptosis Assessment for the High-Throughput Transcriptomics (HTTr) Platform, in MCF-7 cells cultured in DMEM + 10% fetal bovine serum, Harrill Lab (AID 2283982)
# Procedure, shortened: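 Caspase-3/7 activity was measured by high-content imaging (CellEvent Caspase 3/7 Green) after a 12-hour exposure of MCF-7 cells grown in DMEM with 10% FBS. Eight-point concentration series, fitted bidirectionally against vehicle.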
# [15] = CCTE_Harrill_HTTr_Apoptosis_DMEM_24hr: (Pilot) CCTE's 24-hour Apoptosis Assessment for the High-Throughput Transcriptomics (HTTr) Platform, in MCF-7 cells cultured in DMEM + 10% fetal bovine serum, Harrill Lab (AID 2283983)
# Procedure, shortened: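 Caspase-3/7 activity read by high-content imaging (CellEvent Green reagent) 24 h after dosing. MCF-7 cells grown in DMEM with 10% FBS received an eight-point concentration series; fits were bidirectional versus DMSO.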
# [16] = CCTE_Harrill_HTTr_Apoptosis_PRF_DMEM_6hr: (Pilot) CCTE's 6-hour Apoptosis Assessment for the High-Throughput Transcriptomics (HTTr) Platform, in MCF-7 cells cultured phenol red-free DMEM + 10% charcoal-stripped fetal bovine serum, Harrill Lab (AID 2283984)
# Procedure, shortened: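 Caspase-3/7 activity (CellEvent Green) read by high-content imaging 6 h after dosing, eight concentrations. Cells: MCF-7, phenol red-free DMEM with 10% charcoal-stripped serum. Curves fit both directions against DMSO.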
# [17] = CCTE_Harrill_HTTr_Apoptosis_PRF_DMEM_24hr: (Pilot) CCTE's 24-hour Apoptosis Assessment for the High-Throughput Transcriptomics (HTTr) Platform, in MCF-7 cells cultured in phenol red-free DMEM + 10% charcoal-stripped fetal bovine serum, Harrill Lab (AID 2283986)
# Procedure, shortened: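 Eight concentrations tested for 24 h on MCF-7 grown in charcoal-stripped serum, phenol red-free DMEM. High content imaging of CellEvent Caspase 3/7 Green signal gives apoptosis read-out, fitted both ways relative to DMSO.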
# DIO1 (gene 1733) = assay: CCTE_GLTED_hDIO1: CCTE's human Deiodinase 1 (DIO1) Inhibition Assay, Great Lakes Toxicology and Ecology Division (GLTED) Lab (AID 2283987; active means hit-call score of the fitted dose curve at least 0.9, where 1 is the maximum;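 further: isolated human DIO1 enzyme in a cell-free setup rather than cells; enzyme activity read as free iodide liberated from substrate via Sandell-Kolthoff colorimetry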)
# Procedure, shortened: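 Cell-free hDIO1 assay, triplicate plates. Absorbance of the Sandell-Kolthoff reaction reports enzyme-liberated iodide; iodinated chemicals or nitrite, iron and thiocyanate may interfere.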
# [18] = CCTE_Harrill_HTTr_Viability_PRF_DMEM_24hr: (Pilot) CCTE's 24-hour Cell Viability Assessment for the High-Throughput Transcriptomics (HTTr) Platform, in MCF-7 cells cultured in phenol red-free DMEM + 10% charcoal-stripped fetal bovine serum, Harrill Lab (AID 2283980)
# Procedure, shortened: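 Propidium iodide exclusion imaged at 24 h after dosing scores viability; cells were MCF-7 grown in phenol red-free DMEM plus 10% charcoal-stripped serum, tested in eight concentrations, fitted in both directions against DMSO.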
# Sequence of Nucleoli Translocation, AR (gene 367) (P10275 whole entry, looked up): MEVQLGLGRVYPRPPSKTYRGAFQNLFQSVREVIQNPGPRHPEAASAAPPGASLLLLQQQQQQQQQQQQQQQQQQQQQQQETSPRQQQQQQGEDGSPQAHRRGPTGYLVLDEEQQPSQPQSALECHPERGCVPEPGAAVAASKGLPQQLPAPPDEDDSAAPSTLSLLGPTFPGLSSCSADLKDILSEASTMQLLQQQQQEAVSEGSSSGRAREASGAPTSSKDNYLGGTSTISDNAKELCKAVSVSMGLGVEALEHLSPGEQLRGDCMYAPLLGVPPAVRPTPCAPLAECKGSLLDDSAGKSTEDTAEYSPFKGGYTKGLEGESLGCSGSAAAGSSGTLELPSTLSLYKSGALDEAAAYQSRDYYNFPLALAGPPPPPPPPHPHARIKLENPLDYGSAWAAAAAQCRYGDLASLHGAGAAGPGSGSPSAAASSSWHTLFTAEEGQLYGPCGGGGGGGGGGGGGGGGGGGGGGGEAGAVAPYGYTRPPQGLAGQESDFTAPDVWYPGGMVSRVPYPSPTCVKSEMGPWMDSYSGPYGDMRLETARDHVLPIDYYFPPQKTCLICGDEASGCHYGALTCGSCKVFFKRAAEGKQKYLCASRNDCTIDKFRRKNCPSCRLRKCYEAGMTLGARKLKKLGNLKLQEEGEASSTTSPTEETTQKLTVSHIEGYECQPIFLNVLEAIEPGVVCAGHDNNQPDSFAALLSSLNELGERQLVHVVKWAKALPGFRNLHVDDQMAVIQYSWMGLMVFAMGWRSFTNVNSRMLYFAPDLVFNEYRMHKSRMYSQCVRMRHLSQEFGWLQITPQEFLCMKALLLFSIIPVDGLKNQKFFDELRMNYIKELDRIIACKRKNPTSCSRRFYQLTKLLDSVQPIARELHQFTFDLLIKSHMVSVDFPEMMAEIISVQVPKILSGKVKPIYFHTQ
# Sequence of Ratio of Nucleoli Translocation and Cytoplasm, AR (gene 367) (P10275 whole entry, looked up): as above
smiles,measurement,setting,value
C=CCCCCCCCCCCCC,outcome,[1],inactive
same,outcome,[2],inactive
same,outcome,[3],inactive
NC(=Nc1ccccc1)Nc1ccccc1,AC50,[4],2.02 µM (active)
same,AC50,[5],2.03 µM (active)
CC1=C(C)S(=O)(=O)CCS1(=O)=O,outcome,[1],inactive
same,outcome,[2],inactive
same,outcome,[6],inactive
same,outcome,[4],inactive
same,outcome,[5],inactive
same,outcome,[7],inactive
O=C(NS(=O)(=O)/C=C/c1cccs1)c1ccc(F)cc1Br,outcome,[1],inactive
same,outcome,[6],inactive
same,outcome,[7],inactive
O=C1OC(c2ccc(O)cc2)(c2ccc(O)cc2)c2ccccc21,AC50,[1],86.2 µM (active)
same,AC50,[2],78.7 µM (active)
same,outcome,[3],inactive
same,AC50,[6],77 µM (active)
same,AC50,[8],32.6 µM (active)
same,outcome,[9],inactive
same,outcome,[10],inactive
same,AC50,[11],9.92 µM (active)
same,outcome,[4],inactive
same,outcome,[5],inactive
COC(=O)[C@H]1[C@H]2C[C@@H]3c4[nH]c5cc(OC)ccc5c4CCN3C[C@H]2C[C@@H](OC(=O)c2cc(OC)c(OC)c(OC)c2)[C@@H]1OC,outcome,[12],inactive
same,outcome,[13],inactive
same,outcome,[14],inactive
same,AC50,[15],46.2 µM (active)
same,outcome,[16],inactive
same,AC50,[17],58.3 µM (active)
same,AC50,[4],1.03 µM (active)
same,AC50,[5],1.04 µM (active)
same,outcome,[7],inactive
CCOCCOCCO,outcome,[1],inactive
same,outcome,[2],inactive
same,outcome,[3],inactive
same,outcome,[6],inactive
S=c1[nH]c2ccccc2s1,AC50,DIO1 (gene 1733),23.4 µM (active)
Nc1nc(=S)c2[nH]cnc2[nH]1,outcome,[1],inactive
same,outcome,[2],inactive
same,outcome,[6],inactive
same,outcome,[4],inactive
same,outcome,[5],inactive
same,outcome,[7],inactive
O=C(Oc1ccccc1)c1cccc(C(=O)Oc2ccccc2)c1,outcome,[1],inactive
same,outcome,[2],inactive
same,outcome,[3],inactive
same,outcome,[6],inactive
same,outcome,[7],inactive
CSc1ccc(Oc2ccc(S(N)(=O)=O)cc2CN(C)C)cc1C,outcome,[1],inactive
same,AC50,[2],50 µM (active)
same,outcome,[3],inactive
same,AC50,[6],74.8 µM (active)
same,outcome,[4],inactive
same,outcome,[5],inactive
CCN(CC)CCOc1ccc(C(=C(Cl)c2ccccc2)c2ccccc2)cc1,AC50,[12],65.8 µM (active)
same,AC50,[18],50.3 µM (active)
same,AC50,[13],81.1 µM (active)
same,AC50,[14],83.4 µM (active)
same,AC50,[15],66.2 µM (active)
same,AC50,[16],79.6 µM (active)
same,AC50,[17],68.3 µM (active)
same,AC50,DIO1 (gene 1733),70.7 µM (active)
same,outcome,[1],inactive
same,outcome,[2],inactive
same,outcome,[3],inactive
same,outcome,[6],inactive
same,outcome,[8],inactive
same,AC50,[9],91 µM (active)
same,outcome,[10],inactive
same,AC50,[11],84.2 µM (active)
same,AC50,[4],2.58 µM (active)
same,AC50,[5],2.62 µM (active)
Cc1cc(SC2=C(O)C[C@@](CCc3ccc(N)cc3)(C(C)C)OC2=O)c(C(C)(C)C)cc1CO,AC50,DIO1 (gene 1733),66.3 µM (active)
same,outcome,[1],inactive
same,outcome,[2],inactive
same,outcome,[3],inactive
same,outcome,[6],inactive
same,outcome,[8],inactive
same,outcome,[9],inactive
same,outcome,[10],inactive
same,outcome,[11],inactive
same,outcome,[4],inactive
same,outcome,[5],inactive
same,outcome,[7],inactive
